{
  "source": "the supplement of paper PMC8728848",
  "binders": {"B1": {"name": "Epf (Streptococcus pyogenes) (protein)", "chain": "GDHGPEFNGVMVVKAAEAEELPDDLMNFKGTWEVSADGSSGRFFSKGATDSYVFHLIPAKDVKKPGWREHNEVKDSYIKIDKQSIAARYKTSTTAPYSVAFKVNTKSLIKDHDYKITFEQGQIASGITVDYRIGSAFNKTTDDSFKISDESKYASNVKIEGEEQGFKQREQGDKTISFRTLKEGPMSLVLLSKVEKKPQGDLDVEFKNLKIIDVTNPSQLDKGVAYVGNKNVQLTLKSDDGRTNFEGDEISLFNSRGELLQTVTVTKDQQNPISITLSEDQAKSLKNKEKLKVSIKQKQSKKTSKDFFFEVGIDPKVEAKQKEKLLELDKVKKQIEDSINGDAWLPEKPVDLQGDHGLSAWSHPQFEK"}},
  "assay_in_all_cases": "glycan array binding signal (z-score within array); higher = stronger binding",
  "settings_in_all_cases": "glycan notation: IUPAC condensed, linker removed",
  "key": {"[1]": {"target": "Fuc(a1-2)Gal(b1-3)GalNAc(a1-3)[Fuc(a1-2)]Gal(b1-4)Glc", "procedure,_shortened": "(§1)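 Glycan array binding is given as a within-array Z-score, which can be read as non-binding when negative. The arrays, 3228 of them, came from the Consortium for Functional Glycomics database and were retained only where the protein sequence was available. Z-scores were averaged across arrays of the same protein sequence at different concentrations or buffers and across linkers.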"}, "Fuc(a1-2)Gal(b1-3)GlcNAc": {"target": "Fuc(a1-2)Gal(b1-3)GlcNAc", "procedure,_shortened": "as §1"}, "[2]": {"target": "Fuc(a1-2)Gal(b1-3)GlcNAc(b1-3)[Neu5Ac(a2-6)Gal(b1-4)GlcNAc(b1-6)]Gal(b1-4)Glc", "procedure,_shortened": "as §1"}, "[3]": {"target": "Fuc(a1-2)Gal(b1-3)[Fuc(a1-4)]GlcNAc(b1-3)[Fuc(a1-3)[Gal(b1-4)]GlcNAc(b1-6)]Gal(b1-4)Glc", "procedure,_shortened": "as §1"}, "[4]": {"target": "Fuc(a1-2)Gal(b1-4)GlcNAc(b1-2)Man", "procedure,_shortened": "as §1"}, "[5]": {"target": "Fuc(a1-2)Gal(b1-4)GlcNAc(b1-2)[Fuc(a1-2)Gal(b1-4)GlcNAc(b1-4)]Man(a1-3)[Fuc(a1-2)Gal(b1-4)GlcNAc(b1-2)Man(a1-6)]Man(b1-4)GlcNAc(b1-4)GlcNAc", "procedure,_shortened": "as §1"}, "[6]": {"target": "Fuc(a1-2)Gal(b1-4)GlcNAc(b1-3)[Fuc(a1-3)[Gal(b1-4)]GlcNAc(b1-6)]Gal(b1-4)Glc", "procedure,_shortened": "as §1"}, "[7]": {"target": "Fuc(a1-2)[GalNAc(a1-3)]Gal(b1-4)GlcNAc(b1-6)GalNAc", "procedure,_shortened": "as §1"}, "[8]": {"target": "Fuc(a1-3)[Gal(b1-4)]GlcNAc(b1-2)Man(a1-3)[Fuc(a1-3)[Gal(b1-4)]GlcNAc(b1-2)Man(a1-6)]Man(b1-4)GlcNAc(b1-4)[Fuc(a1-6)]GlcNAc", "procedure,_shortened": "as §1"}, "[9]": {"target": "Fuc(a1-3)[Gal(b1-4)]GlcNAc(b1-6)[Gal(b1-3)GlcNAc(b1-3)]Gal(b1-4)Glc", "procedure,_shortened": "as §1"}, "[10]": {"target": "Fuc(a1-3)[GalNAc(b1-4)]GlcNAc", "procedure,_shortened": "as §1"}, "Fuc(a1-4)GlcNAc": {"target": "Fuc(a1-4)GlcNAc", "procedure,_shortened": "as §1"}, "[11]": {"target": "Gal(a1-3)Gal(b1-4)GlcNAc(b1-6)GalNAc", "procedure,_shortened": "as §1"}, "Gal(a1-3)GalNAc": {"target": "Gal(a1-3)GalNAc", "procedure,_shortened": "as §1"}, "[12]": {"target": "Gal(b1-3)GalNAc(b1-4)Gal(b1-4)Glc", "procedure,_shortened": "as §1"}, "[13]": {"target": "Gal(b1-3)GlcNAc(b1-3)Gal(b1-4)GlcNAc(b1-6)[Gal(b1-3)GlcNAc(b1-3)]Gal(b1-4)Glc", "procedure,_shortened": "as §1"}, "[14]": {"target": "Gal(b1-3)GlcNAc(b1-3)Gal(b1-4)[Fuc(a1-3)]GlcNAc(b1-6)[Gal(b1-3)GlcNAc(b1-3)]Gal(b1-4)Glc", "procedure,_shortened": "as §1"}, "[15]": {"target": "Gal(b1-3)[GlcNAc(b1-6)]GalNAc", "procedure,_shortened": "as §1"}, "[16]": {"target": "Gal(b1-4)GlcNAc(b1-2)[Gal(b1-4)GlcNAc(b1-6)]Man(a1-6)[GlcNAc(b1-4)][Gal(b1-4)GlcNAc(b1-2)Man(a1-3)]Man(b1-4)GlcNAc(b1-4)GlcNAc", "procedure,_shortened": "as §1"}, "[17]": {"target": "Gal(b1-4)GlcNAc(b1-3)Gal(b1-4)Glc", "procedure,_shortened": "as §1"}, "[18]": {"target": "Gal(b1-4)GlcNAc(b1-3)Gal(b1-4)GlcNAc(b1-3)Gal(b1-4)GlcNAc(b1-3)Gal(b1-4)GlcNAc(b1-3)Gal(b1-4)GlcNAc(b1-2)Man(a1-3)[Gal(b1-4)GlcNAc(b1-3)Gal(b1-4)GlcNAc(b1-3)Gal(b1-4)GlcNAc(b1-3)Gal(b1-4)GlcNAc(b1-3)Gal(b1-4)GlcNAc(b1-2)Man(a1-6)]Man(b1-4)GlcNAc(b1-4)GlcNAc", "procedure,_shortened": "as §1"}, "[19]": {"target": "Gal(b1-4)GlcNAc(b1-3)Gal(b1-4)[Fuc(a1-3)]GlcNAc(b1-3)Gal(b1-4)[Fuc(a1-3)]GlcNAc", "procedure,_shortened": "as §1"}, "[20]": {"target": "Gal(b1-4)GlcNAc(b1-6)Gal(b1-4)GlcNAc", "procedure,_shortened": "as §1"}, "Gal3S(b1-4)Glc": {"target": "Gal3S(b1-4)Glc", "procedure,_shortened": "as §1"}, "[21]": {"target": "Gal3S(b1-4)[Fuc(a1-3)]GlcNAc", "procedure,_shortened": "as §1"}, "Gal6S(b1-4)GlcNAc6S": {"target": "Gal6S(b1-4)GlcNAc6S", "procedure,_shortened": "as §1"}, "[22]": {"target": "Glc(a1-6)Glc(a1-6)Glc(a1-6)Glc", "procedure,_shortened": "as §1"}, "[23]": {"target": "GlcNAc(b1-3)Gal(b1-4)GlcNAc(b1-2)Man(a1-3)[GlcNAc(b1-3)Gal(b1-4)GlcNAc(b1-2)Man(a1-6)]Man(b1-4)GlcNAc(b1-4)GlcNAc", "procedure,_shortened": "as §1"}, "[24]": {"target": "GlcNAc(b1-3)Gal(b1-4)GlcNAc(b1-3)Gal(b1-4)GlcNAc", "procedure,_shortened": "as §1"}, "[25]": {"target": "GlcNAc(b1-3)Gal(b1-4)GlcNAc(b1-3)Gal(b1-4)GlcNAc(b1-2)[GlcNAc(b1-3)Gal(b1-4)GlcNAc(b1-3)Gal(b1-4)GlcNAc(b1-6)]Man(a1-6)[GlcNAc(b1-3)Gal(b1-4)GlcNAc(b1-3)Gal(b1-4)GlcNAc(b1-2)Man(a1-3)]Man(b1-4)GlcNAc(b1-4)[Fuc(a1-6)]GlcNAc", "procedure,_shortened": "as §1"}},
  "note": "The entries come from a sample that favours the strongest signals as a whole.",
  "data": [
    {"binder": "B1", "values": [
      {"measurement": "glycan array binding signal (z-score)", "setting": "[1]", "result": -0.202},
      {"measurement": "glycan array binding signal (z-score)", "setting": "Fuc(a1-2)Gal(b1-3)GlcNAc", "result": -0.175},
      {"measurement": "glycan array binding signal (z-score)", "setting": "[2]", "result": 0.514},
      {"measurement": "glycan array binding signal (z-score)", "setting": "[3]", "result": 3.33},
      {"measurement": "glycan array binding signal (z-score)", "setting": "[4]", "result": 0.654},
      {"measurement": "glycan array binding signal (z-score)", "setting": "[5]", "result": -0.184},
      {"measurement": "glycan array binding signal (z-score)", "setting": "[6]", "result": 2.21},
      {"measurement": "glycan array binding signal (z-score)", "setting": "[7]", "result": -0.052},
      {"measurement": "glycan array binding signal (z-score)", "setting": "[8]", "result": -0.996},
      {"measurement": "glycan array binding signal (z-score)", "setting": "[9]", "result": -2.21},
      {"measurement": "glycan array binding signal (z-score)", "setting": "[10]", "result": 2.73},
      {"measurement": "glycan array binding signal (z-score)", "setting": "Fuc(a1-4)GlcNAc", "result": -0.354},
      {"measurement": "glycan array binding signal (z-score)", "setting": "[11]", "result": -1.75},
      {"measurement": "glycan array binding signal (z-score)", "setting": "Gal(a1-3)GalNAc", "result": 0.627},
      {"measurement": "glycan array binding signal (z-score)", "setting": "[12]", "result": -0.182},
      {"measurement": "glycan array binding signal (z-score)", "setting": "[13]", "result": 2.25},
      {"measurement": "glycan array binding signal (z-score)", "setting": "[14]", "result": 3.16},
      {"measurement": "glycan array binding signal (z-score)", "setting": "[15]", "result": 0.807},
      {"measurement": "glycan array binding signal (z-score)", "setting": "[16]", "result": 3.4},
      {"measurement": "glycan array binding signal (z-score)", "setting": "[17]", "result": -1.14},
      {"measurement": "glycan array binding signal (z-score)", "setting": "[18]", "result": 2.53},
      {"measurement": "glycan array binding signal (z-score)", "setting": "[19]", "result": -1.31},
      {"measurement": "glycan array binding signal (z-score)", "setting": "[20]", "result": -0.547},
      {"measurement": "glycan array binding signal (z-score)", "setting": "Gal3S(b1-4)Glc", "result": 1.73},
      {"measurement": "glycan array binding signal (z-score)", "setting": "[21]", "result": 1},
      {"measurement": "glycan array binding signal (z-score)", "setting": "Gal6S(b1-4)GlcNAc6S", "result": 2.34},
      {"measurement": "glycan array binding signal (z-score)", "setting": "[22]", "result": 0},
      {"measurement": "glycan array binding signal (z-score)", "setting": "[23]", "result": -0.562},
      {"measurement": "glycan array binding signal (z-score)", "setting": "[24]", "result": 0.659},
      {"measurement": "glycan array binding signal (z-score)", "setting": "[25]", "result": 0.082}
    ]}
  ]
}
